Measurements reported in PubChem BioAssay (Tox21).
Inconclusive results are not listed. Entries that show only a call come without a potency. Calls of active or inactive are those of the source. Unless noted, calls follow the shape of the dose curve; as a rule, active = well fitted curve in the direction sought with a large enough effect in the repeat runs; inconclusive = weak or mixed curves; inactive = no such curve, though single readings can be large; an effect the other way counts as inactive or inconclusive.

Experiments:
[1] = qHTS assay to identify small molecule antagonists of the estrogen related receptor (ERR) signaling pathway from Tox21 library - cell viability counter screen (AID 1224834); also: nearly all actives have a fitted effect of over 30% in size; also: potency is read from the fitted curve at half-maximal effect
Outline: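 Viability readout (CellTiter-Fluor fluorescence, 30 min at 37 C) multiplexed with the ERR assay; cells treated 17.5 h at 37 C with compounds delivered in DMSO.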

[2] = target: Luciferin 4-monooxygenase (Photinus pyralis) (UniProt P08659); assay: qHTS assay to identify small molecule inhibitors of firefly luciferase (AID 1224835); also: nearly all actives have a fitted effect of over 25% in size; also: potency is read from the fitted curve at half-maximal effect
Sequence of Luciferin 4-monooxygenase (Photinus pyralis) (P08659 whole entry, looked up): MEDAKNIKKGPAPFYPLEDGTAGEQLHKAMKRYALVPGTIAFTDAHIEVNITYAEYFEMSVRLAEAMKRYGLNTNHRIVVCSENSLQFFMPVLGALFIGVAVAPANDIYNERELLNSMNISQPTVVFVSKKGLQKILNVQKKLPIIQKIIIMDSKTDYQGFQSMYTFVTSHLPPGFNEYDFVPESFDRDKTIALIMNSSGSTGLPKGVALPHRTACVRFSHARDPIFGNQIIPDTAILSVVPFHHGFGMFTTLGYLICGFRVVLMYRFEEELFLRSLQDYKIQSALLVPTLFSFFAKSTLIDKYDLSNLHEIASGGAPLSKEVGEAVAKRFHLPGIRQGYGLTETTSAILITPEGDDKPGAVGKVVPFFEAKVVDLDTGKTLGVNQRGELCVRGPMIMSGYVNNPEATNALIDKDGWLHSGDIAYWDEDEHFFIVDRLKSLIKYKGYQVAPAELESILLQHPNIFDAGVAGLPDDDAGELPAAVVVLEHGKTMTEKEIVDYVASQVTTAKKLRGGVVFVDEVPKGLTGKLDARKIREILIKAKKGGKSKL
Outline: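 Biochemical qHTS: compounds run as interplate titrations against purified firefly enzyme, with D-luciferin and ATP each at its KM concentration. Light output recorded by CCD imaging.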

[3] = qHTS assay to identify small molecule agonists of the constitutive androstane receptor (CAR) signaling pathway - cell viability counter screen (AID 1224836); also: nearly all actives have a fitted effect of over 45% in size; also: potency is read from the fitted curve at half-maximal effect
Outline: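 Counter screen multiplexed with the CAR reporter readout: HepG2 cells co-transfected with hCAR and the CYP2B6-2.2kb construct receive a 15-concentration compound series and 0.75 uM PK11195 (final), then CellTiter-Fluor fluorescence is read after 23 h.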

[4] = qHTS assay to identify small molecule antagonists of the constitutive androstane receptor (CAR) signaling pathway - cell viability counter screen (AID 1224837); also: nearly all actives have a fitted effect of over 45% in size; also: potency is read from the fitted curve at half-maximal effect
Outline: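 Fluorescence from CellTiter-Fluor served as the viability signal. Human hepatoma HepG2 cells stably bearing hCAR and CYP2B6-2.2kb received compound plus CITCO (50 nM final) for 23 hr.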

[5] = target: Nuclear receptor subfamily 1 group I member 3 (Homo sapiens) (UniProt Q14994); assay: qHTS assay to identify small molecule antagonists of the constitutive androstane receptor (CAR) signaling pathway (AID 1224838);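 also: HepG2 cells stably expressing hCAR with CYP2B6 luciferase reporter stimulated by CITCO; nearly all actives have a fitted effect of over 40% in size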; also: potency is read from the fitted curve at half-maximal effect
Sequence of Nuclear receptor subfamily 1 group I member 3 (Homo sapiens) (Q14994 whole entry, looked up): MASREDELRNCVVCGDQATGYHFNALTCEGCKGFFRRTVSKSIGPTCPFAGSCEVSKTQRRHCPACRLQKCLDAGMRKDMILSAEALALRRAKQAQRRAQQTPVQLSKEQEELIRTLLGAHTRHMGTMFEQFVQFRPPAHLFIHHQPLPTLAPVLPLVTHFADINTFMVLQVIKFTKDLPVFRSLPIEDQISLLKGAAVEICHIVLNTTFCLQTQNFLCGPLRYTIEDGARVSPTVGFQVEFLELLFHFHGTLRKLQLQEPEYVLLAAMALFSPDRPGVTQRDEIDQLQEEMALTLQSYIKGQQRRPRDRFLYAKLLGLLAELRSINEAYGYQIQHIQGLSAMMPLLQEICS
Outline: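 Quantitative HTS in double-stable HepG2-CYP2B6-hCAR cells. After 4 h plating, cells get compound (15 concentrations) and CITCO at 50 nM final, incubate 24 h at 37 C, then ONE-Glo luminescence is read.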

[6] = target: Nuclear receptor subfamily 1 group I member 3 (Homo sapiens) (UniProt Q14994); assay: qHTS assay to identify small molecule agonists of the constitutive androstane receptor (CAR) signaling pathway (AID 1224839); also: nearly all actives have a fitted effect of over 15% in size; also: potency is read from the fitted curve at half-maximal effect
Outline: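 A 15-concentration quantitative screen uses HepG2 cells co-transfected stably with human CAR and CYP2B6-2.2kb reporter. Treatment lasts 24 h with 0.75 uM PK11195 final present; ONE-Glo luminescence is the signal.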

[7] = qHTS assay to identify small molecule antagonists of the estrogen related receptor signaling pathway with the pleiotropic PPARgamma coactivator (PGC) from Tox21 10K library - cell viability counter screen (AID 1224840; active = well fitted cell-killing curve with a large enough effect in the repeat runs, not every such curve was filed as active; also: nearly all actives have a fitted effect of over 40% in size; also: potency is read from the fitted curve at half-maximal effect)
Outline: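 Compounds in DMSO, alongside positive and negative controls, were pinned onto PGC/ERR cells (2,000 per well). Exposure lasted 17.5 hours at 37 C, followed by a 30-minute CellTiter-Fluor incubation and fluorescence reading.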

[8] = qHTS assay to identify small molecule agonists of the estrogen related receptor signaling pathway with the pleiotropic PPARgamma coactivator (PGC) from Tox21 10K library (AID 1224842); also: nearly all actives have a fitted effect of over 15% in size
Outline: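 PGC/ERR reporter cell line, 2,000 cells per well, incubated 6 h at 37 C before 23 nL compound in DMSO was added. After 18 h at 37 C, One-Glo luminescence read following 30 min at room temperature.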

[9] = target: Thyrotropin receptor (Homo sapiens) (UniProt P16473); assay: qHTS assay to identify small molecule agonists of the thyroid stimulating hormone receptor (TSHR) signaling pathway (AID 1224843; calls by dose curve; also: nearly all actives have a fitted effect of over 45% in size; also: potency is read from the fitted curve at half-maximal effect)
Sequence of Thyrotropin receptor (Homo sapiens) (P16473 whole entry, looked up): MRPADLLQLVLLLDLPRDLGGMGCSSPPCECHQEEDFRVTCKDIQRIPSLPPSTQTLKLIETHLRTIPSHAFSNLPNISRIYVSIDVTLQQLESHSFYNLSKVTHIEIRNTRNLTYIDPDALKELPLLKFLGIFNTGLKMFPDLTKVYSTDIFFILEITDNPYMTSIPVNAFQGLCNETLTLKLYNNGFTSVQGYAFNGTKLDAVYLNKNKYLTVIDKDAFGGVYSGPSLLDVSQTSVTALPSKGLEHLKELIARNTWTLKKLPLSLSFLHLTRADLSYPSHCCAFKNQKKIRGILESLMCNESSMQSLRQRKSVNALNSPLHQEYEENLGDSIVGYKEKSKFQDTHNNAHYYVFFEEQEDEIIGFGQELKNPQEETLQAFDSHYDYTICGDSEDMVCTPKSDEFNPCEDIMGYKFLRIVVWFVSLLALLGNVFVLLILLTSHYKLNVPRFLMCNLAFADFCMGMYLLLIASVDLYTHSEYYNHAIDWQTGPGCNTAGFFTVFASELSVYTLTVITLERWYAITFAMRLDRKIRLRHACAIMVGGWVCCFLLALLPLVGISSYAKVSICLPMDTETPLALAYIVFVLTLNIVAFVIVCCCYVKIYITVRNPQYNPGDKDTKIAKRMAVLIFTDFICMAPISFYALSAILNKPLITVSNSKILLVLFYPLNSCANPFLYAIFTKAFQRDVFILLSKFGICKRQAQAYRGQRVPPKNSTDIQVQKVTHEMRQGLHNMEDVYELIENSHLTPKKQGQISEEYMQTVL
Outline: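 Steps: seed 800 TSHR-HEK293 cells per well; add test compound and hold 30 min at ambient temperature; dispense cAMP-d2 then anti-cAMP cryptate; incubate 1 h at ambient; measure fluorescence intensity.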

[10] = qHTS assay to identify small molecule antagonists of the estrogen related receptor signaling pathway with the pleiotropic PPARgamma coactivator (PGC) from Tox21 10K library (AID 1224841; call rule not given here; also: series mostly up to about 92 µM; actives are mostly falling curves and most rising ones were filed inactive; nearly all actives have a fitted effect of over 50% in size)
Outline: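 Compound exposure ran 18 hours at 37 C in PGC/ERR cells (2,000/well) that had first rested 6 hours in a 37 C/5% CO2 incubator. Luciferase activity was then detected with One-Glo after a 30-minute room-temperature step.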

SMILES | Potency [1] | Potency [2] | Potency [3] | Potency [4] | Potency [5] | Potency [6] | Potency [7] | Potency [8] | Potency [9] | Potency [10]
COP(=S)(OC)Oc1cc(Cl)c(I)cc1Cl | inactive | 79.6 µM (active) | inactive | inactive | inactive | 54.5 µM (active) | inactive |  |  | 
CC(C)(C)c1cc([N+](=O)[O-])cc([N+](=O)[O-])c1O | 15.3 µM (active) | 70.8 µM (active) | 13.6 µM (active) | 15.3 µM (active) | 17.2 µM (active) | inactive | 15.3 µM (active) |  |  | 
O=NN1CCNCC1 | inactive | inactive | inactive | inactive | inactive | inactive | inactive |  |  | 
N#Cc1ccc(Cl)cc1 | inactive | inactive | inactive | inactive | inactive | inactive | inactive | inactive |  | 
CC(=O)[C@H]1CC[C@H]2[C@@H]3CC[C@H]4C[C@](C)(O)CC[C@]4(C)[C@H]3CC[C@]12C | inactive | inactive | inactive | inactive | inactive | inactive | inactive | inactive |  | 
CCOC(=O)COc1cc(-c2nn(C)c(OC(F)F)c2Cl)c(F)cc1Cl | inactive | inactive | inactive | inactive | inactive | inactive | inactive | inactive |  | 
COC1=CC(=O)O[C@@H](CCc2ccccc2)C1 | inactive | inactive | inactive | inactive | inactive | 56.7 µM (active) | inactive | inactive | inactive | 
COc1cc(CC(C)N)cc2c1OCO2 (centres undefined) | inactive | inactive | inactive | inactive | inactive | inactive | inactive | inactive | inactive | 
C=CC(=O)OCC(C)O (centres undefined) | inactive | inactive | inactive | inactive | inactive | inactive | inactive | inactive | inactive | 
O=[N+]([O-])c1ccc(F)c([N+](=O)[O-])c1 | 34.7 µM (active) | inactive | 34.7 µM (active) | 34.7 µM (active) | inactive | inactive | 55 µM (active) | inactive |  | 
IC(I)=C(I)I | 27.3 µM (active) | inactive | 30.6 µM (active) | 27.3 µM (active) | 12.2 µM (active) | inactive | 24.3 µM (active) | inactive |  | 
O=C1C(Cl)C(CCl)CN1c1cccc(C(F)(F)F)c1 (centres undefined) | inactive | inactive | inactive | inactive | inactive | inactive | inactive | inactive |  | 
CC(C)=CCOc1c2occc2cc2ccc(=O)oc12 | inactive | inactive | inactive | inactive | inactive | 10.6 µM (active) | inactive | inactive | inactive | inactive
Sc1ccccc1Cl | inactive | inactive | inactive | inactive | inactive | inactive | inactive | inactive | inactive | 
CC(Cl)Cl | inactive | inactive | inactive | inactive | inactive | inactive | inactive | inactive | inactive | inactive
CCOP(O)OCC | inactive | inactive | inactive | inactive | inactive | inactive | inactive |  | inactive | 
CCN(C)N=O | inactive | inactive | inactive | inactive | inactive | inactive | inactive |  | inactive | 
ClP(Cl)(Cl)(Cl)Cl | inactive | 31.9 µM (active) | inactive | inactive | inactive | inactive | inactive | inactive | inactive | 
COc1nn(C(=O)NS(=O)(=O)c2ccccc2OC(F)(F)F)c(=O)n1C | inactive | inactive | inactive | inactive | inactive | inactive | inactive | inactive | inactive | inactive
C=CC(=O)OCC(C)C | inactive | inactive | inactive | inactive | inactive | inactive | inactive | inactive | inactive | 
CC(=O)CCC(C)=O | inactive | inactive | inactive | inactive | inactive | inactive | inactive |  | inactive | 
O=[Se]=O | inactive | inactive | 21.5 µM (active) | 21.5 µM (active) | 27.1 µM (active) | inactive | 17.1 µM (active) | inactive | inactive | 
CCCCC(CC)COP(=O)(Oc1ccccc1)Oc1ccccc1 (centres undefined) | inactive | inactive | inactive | inactive | inactive | 27.3 µM (active) | inactive |  | 27.3 µM (active) | 
CC(O)(CS(=O)(=O)c1ccc(F)cc1)C(=O)Nc1ccc(C#N)c(C(F)(F)F)c1 (centres undefined) | inactive | inactive | inactive | inactive | inactive | inactive | inactive | inactive |  | 
CC(C)(Cl)[N+](=O)[O-] | inactive | inactive | inactive | inactive | inactive | inactive | inactive | inactive | inactive | 
COC(=O)c1cncn1C(C)c1ccccc1 (centres undefined) | inactive | inactive | inactive | inactive | inactive | inactive | inactive |  | inactive | 
